According to PubChem BioAssay AID376 (PDSP, 2006):
The whole screen tested about 2,000 compounds, of which about 250 (12%) were called active. The entries come from a sample that favours actives as a whole. Unmarked numbers belong to inactive results. No stated cut-off is given here; in the data, active means hERG blockade below about -20% or above about 20%; inactive means in between.

These molecules were tested against Voltage-gated inwardly rectifying potassium channel KCNH2 (Homo sapiens) (UniProt Q12809) (assay: modulators of KCNH2 ion channel function, cellular (AID 376;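 further: 0% = buffer alone and 100% = reference blocker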)). Conditions: hERG-expressing cells, channel activity single-concentration screen; concentration not given here.
Sequence of Voltage-gated inwardly rectifying potassium channel KCNH2 (Homo sapiens) (Q12809 whole entry, looked up): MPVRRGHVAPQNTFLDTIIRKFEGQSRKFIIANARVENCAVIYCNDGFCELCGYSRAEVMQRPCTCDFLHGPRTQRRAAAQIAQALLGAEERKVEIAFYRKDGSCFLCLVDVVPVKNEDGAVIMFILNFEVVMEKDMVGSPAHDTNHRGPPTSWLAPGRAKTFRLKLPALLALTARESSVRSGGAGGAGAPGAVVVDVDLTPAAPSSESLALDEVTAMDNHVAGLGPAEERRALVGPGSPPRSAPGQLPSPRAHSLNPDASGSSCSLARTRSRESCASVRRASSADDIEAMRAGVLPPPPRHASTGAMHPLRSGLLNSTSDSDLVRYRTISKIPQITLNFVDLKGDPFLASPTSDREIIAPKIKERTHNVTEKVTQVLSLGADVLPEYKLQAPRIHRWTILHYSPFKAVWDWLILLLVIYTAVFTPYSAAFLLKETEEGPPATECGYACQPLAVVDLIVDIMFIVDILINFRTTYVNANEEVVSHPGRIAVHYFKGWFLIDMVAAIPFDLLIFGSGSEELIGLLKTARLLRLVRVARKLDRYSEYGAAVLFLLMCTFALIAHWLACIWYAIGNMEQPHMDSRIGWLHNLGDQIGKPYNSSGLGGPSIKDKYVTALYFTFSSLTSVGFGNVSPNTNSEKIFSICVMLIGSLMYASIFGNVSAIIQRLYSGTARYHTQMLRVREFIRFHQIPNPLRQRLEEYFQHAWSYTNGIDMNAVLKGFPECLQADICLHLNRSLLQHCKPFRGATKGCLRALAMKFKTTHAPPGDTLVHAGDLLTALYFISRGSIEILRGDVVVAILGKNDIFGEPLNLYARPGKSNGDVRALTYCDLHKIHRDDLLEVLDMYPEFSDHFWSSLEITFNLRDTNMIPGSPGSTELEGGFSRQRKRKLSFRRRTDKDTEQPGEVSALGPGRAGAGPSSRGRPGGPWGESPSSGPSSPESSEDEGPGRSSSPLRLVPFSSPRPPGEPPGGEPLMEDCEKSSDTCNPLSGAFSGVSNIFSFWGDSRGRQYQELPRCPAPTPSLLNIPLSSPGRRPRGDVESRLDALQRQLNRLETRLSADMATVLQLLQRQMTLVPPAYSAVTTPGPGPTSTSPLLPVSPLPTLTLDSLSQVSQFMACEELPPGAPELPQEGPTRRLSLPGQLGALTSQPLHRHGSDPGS

First: CC1CCC(O)(C(C)(C(=O)O)c2ccccc2)CC1 (stereo not given)
Second: NC(CSCc1ccccc1)C(=O)O (stereo not given)
The hERG blockade of the first is higher: 5.36% for the first, -2.53% for the second.

First: CCCn1cnc2c(SCc3ccc(Cl)cc3)nc(N)nc21
Second: Nc1nc(SCc2ccccc2[N+](=O)[O-])c2[nH]cnc2n1
The hERG blockade of the first is higher: -2.91% for the first, -11.5% for the second.

Compared with `C=CCC(C(=O)O)c1ccccc1` (stereo not given), `O=C(O)CC(Nc1ccccc1)C(=O)O` (stereo not given) is higher in hERG blockade: -1.33% for the first, 12.6% for the second.

First: CN(C)CN1CSC(=S)N(CN(C)C)C1
Second: CN(C)CCNS(=O)(=O)N(C)C
The hERG blockade of the first is lower: -7.7% for the first, 6.32% for the second.

Compared with `Cn1c(=O)c2[nH]c(CCCCC(=O)O)nc2n(C)c1=O`, `Cn1c(=O)c2[nH]c(CCS)nc2n(C)c1=O` is higher in hERG blockade: -14.9% for the first, 5.6% for the second.

Compared with `O=C(O)c1nnsc1COCc1ccccc1`, `CS(=O)(=O)N(CC(=O)O)Cc1ccccc1` is higher in hERG blockade: 7.88% for the first, 12.2% for the second.

First: O=C(CCN1CCCCC1)c1csc2ccccc12
Second: Cc1sc2ccccc2[n+]1CCC(=O)O
The hERG blockade of the first is higher: 6.4% for the first, -12.2% for the second.

Compared with `CC(=O)OC1CCC2(C)C(=CCC3C2CCC2(C)C(C(C)C(=O)O)CCC32)C1` (stereo not given), `CC(=O)OC1CCC2(C)C(=CCC3C2CCC2(C)C3CC3OC4(CCC(C)CN4)C(C)C32)C1` (stereo not given) is lower in hERG blockade: -4.67% for the first, -9.31% for the second.

Compared with `CC(C)(CN)CN`, `CN(C)CCCN=C(N)N` is higher in hERG blockade: -12.2% for the first, -7.66% for the second.

Going from `O=c1c[n+](CCCC[n+]2cc(=O)o[nH]2)[nH]o1` to `CCC(CN(C)C)C(=O)c1ccco1` (stereo not given), the hERG blockade rises from -2.64% to 5.17%.

Going from `Nc1ncnc2nc[nH]c12.Nc1ncnc2nc[nH]c12.[Cl][Pt]([Cl])([Cl])[Cl]` to `CNc1ncnc(Sc2nc(N)nc3nc[nH]c23)c1[N+](=O)[O-]`, the hERG blockade falls from 0.497% to -10.6%.

Compared with `O=C1C=C(Nc2nc(C(=O)O)cc(=O)[nH]2)c2ccccc2C1=O`, `O=C(Nc1c[nH]c(=O)[nH]c1=O)Oc1ccccc1` is lower in hERG blockade: 2.16% for the first, -11% for the second.

Compared with `Nc1n[nH]c2ccccc12`, `NS(=O)(=O)c1cc(C(=O)O)c(O)c2ccccc12` is higher in hERG blockade: 0.624% for the first, 2.98% for the second.

First: O=C(O)CSc1ccc(N=C=S)cc1
Second: O=C(O)CNc1ccc(C(=O)O)cc1
The hERG blockade of the first is higher: 3.98% for the first, 1.76% for the second.

Going from `CC(C)(N)C(=O)NC1C(=O)N2C1SC(C)(C)C2C(=O)O` (stereo not given) to `COC(=O)C1(C)CCC(c2ccc(C)cc2)=C(CC(=O)O)C1` (stereo not given), the hERG blockade falls from -3.34% to -13.4%.

Compared with `COC1C=COC2(C)Oc3c(C)c(O)c4c(O)c(c(CN(C)C)c(O)c4c3C2=O)NC(=O)C(C)=CC=CC(C)C(O)C(C)C(O)C(C)C(OC(C)=O)C1C` (stereo not given), `CC(C)=CCc1c2c(c3occ(-c4ccc(O)c(O)c4)c(=O)c3c1O)C=CC(C)(C)O2` is lower in hERG blockade: 16.3% for the first, 6.29% for the second.

Compared with `NN(CC(=O)O)CC(=O)O`, `CC1CCCC(CC(=O)O)(CC(=O)O)C1` (stereo not given) is lower in hERG blockade: 0.375% for the first, -3.65% for the second.

First: O=C(O)c1ccc(SSc2ccc(C(=O)O)cn2)nc1
Second: O=C(O)c1ccc(C(=O)Nc2cccc3ccccc23)c(C(=O)O)c1
The hERG blockade of the first is lower: -6.71% for the first, -3.99% for the second.

Going from `O=C(O)C1C2CC3C(OC(=O)C31)C2Br` (stereo not given) to `O=C(O)C1CC2(C1)CC(C(=O)O)C2` (stereo not given), the hERG blockade falls from 2.45% to -11.8%.

First: Cn1c(=O)c2[nH]c(CCNC(=O)c3ccccc3)nc2n(C)c1=O
Second: Cn1c(=O)c2[nH]c(C3CC(=O)CC(c4nc5c([nH]4)c(=O)n(C)c(=O)n5C)N3)nc2n(C)c1=O (stereo not given)
The hERG blockade of the first is lower: -14% for the first, -8.89% for the second.

Going from `CC1(C)N=C(N)N=C(N)N1c1cccc(OCc2cccc(N)c2)c1` to `CNC1NC(=O)c2ccccc2N1Cc1ccc(F)cc1` (stereo not given), the hERG blockade rises from 4.96% to 9.53%.

Compared with `NC(=O)CC=CCC(N)=O`, `Nc1nc(SCC(=O)O)[nH]c(=O)c1N` is higher in hERG blockade: 1.92% for the first, 5.23% for the second.

Compared with `S=C(CSc1ccccc1)Nc1cccc2ccccc12`, `c1ccc(CSc2nnc3c4ccccc4c4ccccc4c3n2)cc1` is higher in hERG blockade: -7.05% for the first, -3.1% for the second.

First: O=C(NCCO)c1ccc(Cl)cc1
Second: OCc1ccncc1.OCc1ccncc1.[Cl][Pt]([Cl])([Cl])[Cl]
The hERG blockade of the first is higher: 5.8% for the first, 1.38% for the second.

First: c1ccc(B2OCC(C3OB(c4ccccc4)OC4COB(c5ccccc5)OC43)O2)cc1 (stereo not given)
Second: Oc1ccccc1C(Sc1nc2ccccc2s1)Sc1nc2ccccc2s1
The hERG blockade of the first is higher: 2.69% for the first, -6.16% for the second.

Going from `CC1(CC(=O)O)OC2CCCCCC2O1` (stereo not given) (tested in a mixture with another compound) to `CC12CCC3c4ccc(O)cc4CCC3C1CCC2OP(=O)(O)O` (stereo not given), the hERG blockade falls from 1.56% to -3.7%.

Compared with `COc1ccc(CC[N+]2(C)COc3cc4oc(=O)cc(C)c4cc3C2)cc1OC` (stereo not given), `O=C(O)c1c(-c2c3ccc(=O)cc-3oc3cc(O)ccc23)cc2ccccc2c1-c1ccccc1` is higher in hERG blockade: 11% for the first, 11.7% for the second.

First: Cc1c(O)c(Br)c(C)c(O)c1Br (tested in a mixture with another compound)
Second: Cc1c(S(=O)(=O)O)ccc(N=Nc2c(O)c(C(=O)O)cc3ccccc23)c1Cl
The hERG blockade of the first is higher: 12.5% for the first, 2.42% for the second.

Going from `CC12CCC3c4ccc(O)cc4CCC3C1CC(=NO)C2O` (stereo not given) to `NS(=O)(=O)c1ccc(N=Nc2ccc(O)c(C(=O)O)c2)cc1`, the hERG blockade rises from -10.7% to -6.41%.

First: CCC(=O)Nc1ncnc2ncn(C(=O)CC)c12
Second: CCCC(Sc1nc(N)nc2nc[nH]c12)C(=O)O (stereo not given)
The hERG blockade of the first is higher: 12.6% for the first, 2.81% for the second.

Going from `COc1ccc(C(Nc2ccccn2)c2cc(C(C)(C)C)cc(C(C)(C)C)c2O)cc1` (stereo not given) to `COc1ccc(C(O)c2ccccn2)cc1` (stereo not given), the hERG blockade falls from 9.88% to 3.46%.

First: CC(C)COC(c1ccc2c(c1)OCO2)C(C)Br (stereo not given)
Second: CN(C)Cc1cc(C(C)(C)C)cc(CN(C)C)c1O
The hERG blockade of the first is lower: 0.642% for the first, 6.58% for the second.

Going from `CC(C)(C)NCC(O)c1ccc(O)c(CO)n1` (stereo not given) to `CCOC(=O)C(O)Cc1cnc2ccccc2n1` (stereo not given), the hERG blockade rises from -0.947% to 19.4%.

Compared with `Clc1cccc(Cl)c1C(Nc1nncs1)Nc1nncs1`, `c1ccc(-c2cc(-c3cc(-c4ccccn4)[nH]n3)n[nH]2)nc1` is higher in hERG blockade: -3.96% for the first, 6.68% for the second.

First: NS(=O)(=O)c1ccc(N=Nc2ncccc2O)cc1
Second: O=C1Nc2ccccc2C1=Nc1ccc(S(=O)(=O)Nc2nccs2)cc1
The hERG blockade of the first is higher: 17.7% for the first, -2.12% for the second.

Going from `CC(=NNc1nc(C)cc(=O)[nH]1)C(=O)O` to `O=C1Nc2ccccc2C1=Nc1cccc2ncccc12`, the hERG blockade rises from -18.5% to -1.09%.

First: CN(C)Cc1cc(C(C)(C)C)ccc1-c1ccc(C(C)(C)C)cc1CN(C)C
Second: O=C1c2ccccc2-c2ccc(N=[N+]([O-])c3ccc4c(c3)C(=O)c3ccccc3-4)cc21
The hERG blockade of the first is higher: 17.8% for the first, -2.94% for the second.

First: O=C1CCC(c2ccccc2)=NN1c1nc2ccccc2s1
Second: O=C(O)c1cc(C(=O)C(=O)c2cc(C(=O)O)c(O)c3ccccc23)c2ccccc2c1O
The hERG blockade of the first is lower: -9.74% for the first, 18.7% for the second.

Going from `CC(C(=O)c1ccncc1)c1ccccn1` (stereo not given) to `c1ccc(CCNCc2ccco2)nc1`, the hERG blockade falls from -1.76% to -7.49%.

For `O=C1c2cc([N+](=O)[O-])ccc2-c2ccc3c4ccc5c6c(ccc(c7ccc1c2c73)c64)C(=O)c1cc([N+](=O)[O-])ccc1-5`, the hERG blockade was 12.2%.

For `CCn1c(CCCc2nc3c([nH]2)c(=O)n(C)c(=O)n3C)nc2c1c(=O)n(C)c(=O)n2C`, the hERG blockade was 25.2% (active).
In the case of `O=c1c2ccccc2sc2c(CO)ccc(NCCN3CCCCC3)c12`, the hERG blockade is reported as 46% (active).
For `CC(=O)OC1CCC2(C)C(=CCC3C2CCC2(C)C(c4cc(C(F)(F)F)n(C(C)=O)n4)CCC32)C1` (stereo not given), the hERG blockade was 20.6% (active).
In the case of `O=C=Nc1ccc(Cc2ccc(N=C=O)cc2)cc1` (tested in a mixture with another compound), the hERG blockade is reported as 20% (active).
In the case of `COc1c2c(c3c(c1CCC(=O)O)OC(C)(C)C=C3)OC(C)(C)C=C2`, the hERG blockade is reported as -28.9% (active).
For `O=C(O)CN(CC(=O)O)c1ccccc1`, the hERG blockade was -27.7% (active).
`N=C(N)c1ccc(C=Cc2ccc(C(=N)N)cc2)cc1` was tested, and the hERG blockade was 30.2% (active).
With `N=C(N)c1ccc(-c2ccc(-c3ccc(C(=N)N)cc3)o2)cc1` the hERG blockade was 38.8% (active).
With `Nc1nc(Sc2ccc([N+](=O)[O-])c3nonc23)c2[nH]cnc2n1` the hERG blockade was 23.5% (active).
In the case of `O=C(Nc1cccc2ccccc12)c1ccccc1`, the hERG blockade is reported as -30.7% (active).
For `OCCNC1c2cc(Cl)ccc2-c2c(Cl)cc(Cl)cc21` (stereo not given), the hERG blockade was 46.9% (active).
In the case of `CC1(C)C2CCC1(CC(=O)O)C(Cl)C2` (stereo not given), the hERG blockade is reported as -22.5% (active).
For `CC(NCCN(C)C)C1CCC2C3CCc4cc(O)ccc4C3CCC12C` (stereo not given), the hERG blockade was 22.1% (active).
In the case of `Cc1cc(=Nc2ccc3c(c2)c(N)cc(C)[n+]3C)nc(N)n1C`, the hERG blockade is reported as 30.2% (active).
For `COc1ccc(C(Nc2ncccn2)c2cc3c(cc2O)OCO3)cc1` (stereo not given), the hERG blockade was -20.2% (active).
`COc1ccc(C(C)c2cc3c(cc2O)OCO3)cc1` (stereo not given) was tested, and the hERG blockade was 30% (active).
With `NS(=O)(=O)c1ccc(N=Nc2c(O)c(C(=O)O)cc3ccccc23)cc1` the hERG blockade was 22.9% (active).
`NS(=O)(=O)c1ccc(N=Nc2cc3ccccc3c(C(=O)O)c2O)cc1` was tested, and the hERG blockade was 33.3% (active).
With `NS(=O)(=O)c1ccc(N=C2C(=O)Nc3ccccc32)cc1` the hERG blockade was -20.3% (active).
With `CN(C)Cc1cc(C(F)(F)F)ccc1C(O)(c1ccccc1)c1ccccc1` the hERG blockade was 21.7% (active).
For `O=C1c2ccccc2-c2cc([N+](=O)[O-])c([N+](=O)[O-])cc21`, the hERG blockade was 77.8% (active).
